Giardia kill: Small Molecules that selectively kill Giardia lamblia: qHTS; Giardia lamblia trophozoite viability; AID 540267, 2011; activity change, % at 7.66 µM, hits read low; 0.15% of 340,000 active; in the data active = activity change below about -80%; inconclusive = between about -30% and that limit;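 also: parasites exposed to compound for two days anaerobically before the ATP read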
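Giardia trophozoites, 100 cells per well, were exposed to compounds for 48 hrs at 37 deg C under anaerobic conditions; viability was then read as ATP content by bioluminescence after 15-30 min at room temperature.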
ELG1 DNA repair: qHTS screen for small molecules that inhibit ELG1-dependent DNA repair in human embryonic kidney (HEK293T) cells expressing luciferase-tagged ELG1; 2.3% of 330,000 active; HEK293T ELG1-luciferase reporter, luminescence, 16 h; DNA damage induced by 5-fluorouridine; Potency, µM (doses to about 46.1 µM), inactives show top-dose activity change, negative = inhibition, actives largely listed as inhibitors; also: potency is read from the fitted curve at half-maximal effect; nearly all actives have a fitted effect of over 55% in size
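Step one: seed 2,000 cells per well. Step two: pin-transfer compound or DMSO alongside 5-fluorouridine. Step three: incubate 16 hr, 37 °C, 5% CO2. Step four: add ONE-Glo, wait 30 min, read luminescence.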
Sfp inh: qHTS Assay for Inhibitors of Bacillus subtilis Sfp phosphopantetheinyl transferase (PPTase); 4'-phosphopantetheinyl transferase ffp (Bacillus subtilis), Q9F4F7; Biochemical Sfp PPTase activity, qHTS; Potency, µM, for the others: largest response in the series, negative = inhibition, hits mostly inhibitors; 3.5% of 310,000 active;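 also: the enzyme is Sfp with the accession as filed and its product quenches rhodamine fluorescence; potency is read from the fitted curve at half-maximal effect; 0% = enzyme reaction without inhibitor and -100% = no enzyme wells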
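Compounds were incubated with enzyme (final 15 nM) for 15 min at room temperature before substrate addition started the reaction. Fluorescence at 525 nm excitation, 598 nm emission was recorded immediately and after 30 minutes.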
Coupling enz: qHTS Assay for Inhibitors of Fructose-1,6-bisphosphate Aldolase from Giardia Lamblia: Coupling assay counterscreen | coupling enzyme system counterscreen, AmpLite Red fluorescence | activity change, negative = inhibition, % at 58.2 µM, hits read low | 0.67% of 290,000 active | AID 2472, 2010; in the data active = activity change below about -30%
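Coupling enzymes only (glyceraldehyde-3-phosphate) + compound, at 57.5 uM final, 10 min RT; add substrate/coupling/AmpLite Red mix, 20 min RT; fluorescence ex 525/em 598 nm. Actives flag coupling-system interference.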
ELG1 FLuc counter: qHTS screen for small molecules that inhibit ELG1-dependent DNA repair: Hit Confirmation in Cell-Based Luciferin Assay. AID 624247, 2012. 3% of 350 active. shares compounds with ELG1 DNA repair. cell-free firefly luciferase luminescence counter-screen, ViewLux. Potency, µM (doses to about 46.1 µM), for the others: at the top dose activity change, negative = inhibition, actives largely listed as inhibitors; also: potency is read from the fitted curve at half-maximal effect
ELG1 Luc conf: HTS assay for small molecules that inhibit ELG1-dependent DNA repair in human embryonic kidney (HEK293T) cells expressing luciferase-tagged ELG1: Hit Confirmation; shares compounds with ELG1 DNA repair; Potency, µM (doses to about 46.1 µM), for the others: at the top dose activity change, negative = inhibition, usual class: inhibitors; 68% of 670 active; AID 624248, 2012; HEK293T ELG1-luciferase levels, luminescence; cells co-treated with 5-fluorouridine; also: potency is read from the fitted curve at half-maximal effect; nearly all actives have a fitted effect of over 55% in size
ELG1-Luc MMS: inhibits ELG1-dependent repair under MMS stimulation in HEK293T cells; shares compounds with ELG1 DNA repair; HEK293T luciferase-tagged ELG1 level, MMS stimulated; Potency, µM (series often up to 46.1 µM), inactives show top-dose activity change, negative = inhibition, usual class: inhibitors; 53% of 670 active; AID 624249; also: potency is read from the fitted curve at half-maximal effect; nearly all actives have a fitted effect of over 60% in size
ELG1 5-FU: qHTS screen for small molecules that inhibit ELG1-dependent DNA repair: Hit Confirmation with 5FU Viability | shares compounds with ELG1 DNA repair | cell viability with 5-FU, ELG1-dependent repair | Potency, µM (top dose mostly 46.1 µM), inactives show at the top dose activity change, negative = viability loss, usual class: cytotoxic | 670 tested, under 10 active | AID 624250, 2012;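 also: ELG1-luc HEK293T cells cotreated with 5-fluorouridine at 10 µM final; potency is read from the fitted curve at half-maximal effect; viability measured 16 h after compound addition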
ELG1 MMS cell: qHTS screen for small molecules that inhibit ELG1-dependent DNA repair: Hit Confirmation with MMS Viability; shares compounds with ELG1 DNA repair; Cell viability with MMS, ELG1-dependent DNA repair; Potency, µM (titrated, usually from 46.1 µM), for the others: at the top dose activity change, negative = viability loss, most hits filed as cytotoxic; 33% of 670 active;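 also: ELG1-luc HEK293T cells co-treated with 10 µM MMS; potency is read from the fitted curve at half-maximal effect; viability read 16 h after compound addition; nearly all actives have a fitted effect of over 60% in size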
ELG1 unstim viab: qHTS screen for small molecules that inhibit ELG1-dependent DNA repair: Hit Confirmation with Unstimulated Viability Assay | 8% of 900 active | AID 624252, 2012 | Potency, µM (doses to about 45.9 µM), for inactives: at the top dose activity change, negative = loss of viability, most hits filed as cytotoxic | cell viability counter-screen, unstimulated, luminescence | shares compounds with ELG1 DNA repair;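 also: potency is read from the fitted curve at half-maximal effect; compound exposure lasted 16 hours before reading; nearly all actives have a fitted effect of over 55% in size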
FLuc enzyme: qHTS screen for small molecules that inhibit ELG1-dependent DNA repair: Hit Confirmation in Biochemical Luciferin Assay; Potency, µM (doses to about 57.5 µM), inactives show top-dose activity, negative = inhibition, most hits filed as inhibitors; purified firefly luciferase, luminescence counter-screen; 10% of 350 active; shares compounds with ELG1 DNA repair; also: potency is read from the fitted curve at half-maximal effect
Starred values were filed as active, the others as inactive; ? = inconclusive; · = not tested or not shown. In the library only some 5.5% were active in any assay of this set; here they are far more common. Unless noted, calls follow the shape of the dose curve; as a rule, active = well fitted curve in the direction sought with a large enough effect; inconclusive = small, poorly fitted or top-dose-only effect, or another doubt; inactive = no such curve, though single readings can be large; an effect the other way counts as inactive or inconclusive. Unless noted, % is scaled to controls: 0 for no effect and ±100 for the full control effect.

SMILES | Giardia kill | ELG1 DNA repair | Sfp inh | Coupling enz | ELG1 Luc conf | ELG1-Luc MMS | ELG1 5-FU | ELG1 MMS cell | ELG1 unstim viab | others
O=c1[nH]c(=O)n(Cc2ccccc2)c2nc(-c3ccc(Oc4ccc(F)cc4)c([N+](=O)[O-])c3)n(CCO)c12 | -5 | ? | -13% | 0 | · | · | · | · | ·
COc1cc(NC(=O)C2CCC(CNc3c(N4CCCCC4)c(=O)c3=O)CC2)cc(OC)c1 (configuration not stated) | -15 | ? | 15% | 1 | 11µM* | -8% | ? | -16% | ? | ELG1 FLuc counter=-9%;FLuc enzyme=-6%
CCOC(=O)N1CCC(NC(=O)C2CCCN(Cc3nc(-c4ccc(CC)cc4)oc3C)C2)CC1 (configuration not stated) | -2 | 2.3µM* | 8% | 4 | 7.9µM* | 2.5µM* | 4% | 3.2µM* | ? | ELG1 FLuc counter=-2%;FLuc enzyme=1%
O=C(Nc1nc(-c2ccc(Cl)s2)cs1)c1ccccc1 | 19 | -4% | 13% | -11 | · | · | · | · | ·
COc1ccc(S(=O)(=O)NCc2ccncc2)cc1NC(=O)c1ccc(Cl)cc1 | 32 | ? | · | · | 18µM* | ? | -3% | ? | ? | ELG1 FLuc counter=9%;FLuc enzyme=-2%
COc1ccc2nc(C)cc(N/N=C/c3ccccc3)c2c1 | -21 | -9% | · | · | · | · | · | · | ·
Cc1ccc(Nc2nc(-c3ccncc3)nc3ccccc23)cc1 | -1 | 2.6µM* | 7% | 1 | 4µM* | 18% | -2% | -14% | -18% | ELG1 FLuc counter=42%;FLuc enzyme=-10%
Cc1ccc(S(=O)(=O)NCc2ccncc2)c(C)c1C | 2 | 0% | 45µM* | -13 | 10% | 1µM* | -10% | 1.1µM* | ? | ELG1 FLuc counter=-8%;FLuc enzyme=-4%
Cc1cc(Cl)c(S(=O)(=O)N2CCN(c3ccc(F)cc3)CC2)cc1OCC(N)=O | -8 | ? | -8% | 2 | · | · | · | · | ·
CCN(CC)S(=O)(=O)c1cccc(C(=O)NCC2(N3CCOCC3)CCCCC2)c1 | 11 | -17% | · | · | · | · | · | · | ·
Cc1cc(C(=O)COC(=O)c2cccnc2Cl)c(C)n1C | ? | ? | · | · | · | · | · | · | ? | ELG1 FLuc counter=-8%;FLuc enzyme=0.26µM*
CO[C@H]1COC(=O)C/C=C\[C@H](C)[C@H](OC)COC(=O)[C@@H](C)NC(=O)C/C=C\[C@@H]1C | · | · | 13% | 0 | · | · | · | · | ·
CCOc1ccc(C(=O)Nc2cc3c(cc2N2CCCC2)n(CC)c(=O)n3CC)cc1OCC | 40 | ? | 5% | -10 | 16µM* | ? | 12% | ? | ? | ELG1 FLuc counter=2%;FLuc enzyme=-8%
O=C(CSc1nnc(-c2cccs2)n1C1CC1)NCC1CCCO1 (configuration not stated) | 1 | 19% | · | · | · | · | · | · | ·
COc1ccc([C@H]2Cc3cc(O)cc(O)c3C(=O)O2)cc1O | 6 | ? | · | · | · | · | · | · | 9%
O=C(Nc1ccc(F)cc1)N(CCCN1CCOCC1)Cc1cc2cc3c(cc2[nH]c1=O)OCO3 | 1 | -9% | -9% | 0 | ? | 21% | 9% | -8% | ? | ELG1 FLuc counter=34%;FLuc enzyme=-9%
Cc1cc(NCc2ccccn2)n2ncc(-c3ccc(Cl)cc3)c2n1 | -4 | ? | -19% | -4 | · | · | · | · | ·
COc1ccc(C(=O)N2CCC3(CCN(Cc4cc(C(F)(F)F)cc(C(F)(F)F)c4)CC3)CC2)cc1 | · | · | 31% | -2 | · | · | · | · | ·
CN(C)CCN(CC1CCCN(Cc2ccccc2F)C1)C(=O)c1ccc(F)cc1 (configuration not stated) | 5 | 1% | 1% | 0 | · | · | · | · | ·
O=c1c2ccccc2oc2ccc(-c3ccc4cc[nH]c4c3)cc12 | -27 | ? | · | · | · | · | · | · | ? | ELG1 FLuc counter=94%;FLuc enzyme=0.41µM*
COc1ccc(N2CCN(C(=O)C3CCCN(c4ncnc5c4nc4n5CCCCC4)C3)CC2)cc1 (configuration not stated) | 1 | 3.7µM* | 2% | -1 | 10µM* | ? | ? | -7% | ? | ELG1 FLuc counter=56%;FLuc enzyme=-4%
CC(C)C(=O)N(c1ccc2oc(=O)sc2c1)S(=O)(=O)c1cccs1 | -4 | ? | ? | 1 | · | · | · | · | ·
COc1cc(O)c(C(=O)/C=C/c2ccccc2)c(OC)c1 | -13 | ? | -23% | -1 | · | · | · | · | ·
Fc1ccc(COc2ccc(Br)cc2CNCc2ccncc2)cc1 | -10 | ? | -2% | -2 | 28µM* | ? | -7% | ? | ?
COc1ccccc1CN(Cc1nc2ccccc2c(=O)[nH]1)S(=O)(=O)c1ccc2ccccc2c1 | 14 | 3.7µM* | -5% | 1 | 7.9µM* | 6.3µM* | ? | 16µM* | 18µM*
SMILES | Giardia kill | ELG1 DNA repair | Sfp inh | Coupling enz | ELG1 Luc conf | ELG1-Luc MMS | ELG1 5-FU | ELG1 MMS cell | ELG1 unstim viab | others
OCCCCCNc1ncnc2ccccc12 | 5 | ? | 19% | -1 | · | · | · | · | ·
COc1ccc(-c2nnc3ccc(SCC(=O)Nc4nc5ccccc5s4)nn23)cc1OC | -1 | 0.52µM* | 3% | 0 | 0.63µM* | 9% | ? | -5% | ? | ELG1 FLuc counter=29%;FLuc enzyme=?
O=C(NNC(=O)C12CC3CC(CC(O)(C3)C1)C2)c1csc(N2CCOCC2)n1 | -7 | 9% | 1% | · | · | · | · | · | ·
O=C(OCC(=O)N1CCCCC1)c1cccs1 | -7 | ? | · | · | · | · | · | · | -7%
CC(=O)Nc1ccc(Nc2nc(Nc3ccc(Cl)cc3)nc(N3CCOCC3)n2)cc1 | -11 | · | · | · | · | · | · | · | ·
CCn1c(C)cc(C(=O)COC(=O)c2cccnc2SC)c1C | 6 | ? | · | · | · | · | · | · | 12%

High-throughput results (PubChem)
